Reference: PubChem BioAssay (Tox21)
Records with an inconclusive call do not appear. The source made the active and inactive calls. Unless noted, calls come from the whole dose curve; as a rule, active = well fitted curve in the direction sought with a large enough effect in the repeat runs; inconclusive = weak or mixed curves; inactive = no such curve, though single readings can be large; an effect the other way counts as inactive or inconclusive. Non-standard residues stand in square brackets, D forms with d. Residues, ends and D or L forms follow the SMILES beside them. pGlu = O=C1CC[C@@H](C(=O)O)N1

How the values were obtained:
[1] = qHTS assay for small molecule agonists of the p53 signaling pathway (AID 651631; calls by dose curve; note: nearly all actives have a fitted effect of over 15% in size; note: potency is the fitted concentration of half-maximal effect)
Method in brief: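 HCT-116 p53RE-bla reporter line, 16 h compound treatment at 37 °C, then fluorescence after 2 h with B/G FRET substrate.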

[2] = qHTS assay for small molecules that induce genotoxicity in human embryonic kidney cells expressing luciferase-tagged ATAD5 (AID 651632); note: nearly all actives have a fitted effect of over 15% in size; note: potency is the fitted concentration of half-maximal effect
Method in brief: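 Genotoxicity read-out via ATAD5-luciferase: HEK293T cells, 16 hr compound incubation at 37C, Amplite detection.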

[3] = qHTS assay for small molecule agonists of the p53 signaling pathway - cell viability (AID 651633; calls by dose curve; note: nearly all actives have a fitted effect of over 30% in size; note: potency is the fitted concentration of half-maximal effect)
Method in brief: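 p53RE-bla cells were treated with compound for 16 hours at 37 C. Cytotoxicity was then measured as CellTiter-Glo luminescence after 30 min at room temperature.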

[4] = qHTS assay for small molecules that induce genotoxicity in human embryonic kidney cells expressing luciferase-tagged ATAD5 - cell viability (AID 651634; calls by dose curve; note: nearly all actives have a fitted effect of over 25% in size; note: potency is the fitted concentration of half-maximal effect)
Method in brief: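 Live-cell protease activity (CellTiter-Fluor, fluorescence) indicates viability. HEK293T cells with luciferase-tagged ATAD5; 15.5 hr compound treatment at 37C.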

[5] = qHTS assay for small molecule disruptors of the mitochondrial membrane potential - cell viability (AID 720634; calls by dose curve;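 note: human HepG2 liver cancer cells; nearly all actives have a fitted effect of over 20% in size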)
Method in brief: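 Human hepatoma HepG2 cells were treated for 1 hr with test chemicals, then given m-MPI dye and CellTiter-Glo. Cell viability reflects luminescence proportional to cellular ATP.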

[6] = qHTS assay for small molecule disruptors of the mitochondrial membrane potential (AID 720635)
Method in brief: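 HepG2 cells exposed to compound 1 hr at 37C, then Mito-MPS dye 30 min. Ratio read of aggregate (540/590 nm) versus monomer (490/535 nm) fluorescence.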

[7] = qHTS assay to test for compound auto fluorescence at 590 nm (red) in HepG2 cells (AID 720674)
Method in brief: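 Seeding: 2,000 HepG2 cells/well, MEM/10% FBS, overnight 37 C. Dosing: compound vs DMSO. Incubation: 1 hr, 37 C, 5% CO2. Read: fluorescence 540 ex/590 em, Rose Bengal sodium as red reference.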

[8] = qHTS assay to test for compound auto fluorescence at 535 nm (green) in HepG2 cells (AID 720675)
[9] = qHTS assay to test for compound auto fluorescence at 460 nm (blue) in HEK293 cells (AID 720678)
Method in brief: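 Triamterene serves as the blue fluorophore standard. Compound signal at 405/460 nm is read in HEK293 wells (2,000 cells, 10% dialyzed FBS) after overnight treatment at 37C.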

[10] = qHTS assay to test for compound auto fluorescence at 590 nm (red) in HEK293 cells (AID 720679)
Method in brief: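 We plated HEK293 cells in 10% dialyzed FBS medium, let them adhere for 4-5 hr, then added 23 nL compound. Overnight at 37C and 5% CO2 preceded fluorescence measurement at 540/590nm.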

[11] = qHTS assay to test for compound auto fluorescence at 535 nm (green) in HEK293 cells (AID 720680)
[12] = qHTS assay to test for compound auto fluorescence at 460 nm (blue) in HEK293 cell free culture (AID 720681)
Method in brief: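 Compounds were added to cell-free DMEM with 10% FBS and fluorescence read directly. The blue channel used 405 nm excitation and 460 nm emission, with triamterene as the reference fluorophore.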

[13] = qHTS assay to test for compound auto fluorescence at 535 nm (green) in HEK293 cell free culture (AID 720682)
Method in brief: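 Steps: dispense DMEM/10% FBS into empty wells; pin in compound or DMSO; measure fluorescence at 485/535 nm. Values are fluorescein equivalents.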

[14] = qHTS assay to test for compound auto fluorescence at 590 nm (red) in HEK293 cell free culture (AID 720683)
Method in brief: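 Cell-free wells of DMEM with 10% FBS received compound, and intrinsic fluorescence was read at excitation/emission 540/590 nm. Values expressed as equivalence to Rose Bengal sodium.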

[15] = qHTS assay to test for compound auto fluorescence at 590 nm (red) in HepG2 cell free culture (AID 720684)
Method in brief: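 Compound was pinned into wells holding MEM with 10% FBS and no cells, and red fluorescence was read at Ex/Em 540/590 nm. Signal is expressed as auto fluorescence equivalency relative to Rose Bengal sodium.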

[16] = qHTS assay to test for compound auto fluorescence at 460 nm (blue) in HepG2 cell free culture (AID 720685)
Method in brief: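 Compound (23 nL) or DMSO pinned into cell-free MEM with 10% FBS; blue fluorescence read at 405/460 nm excitation/emission, expressed as auto-fluorescence equivalency to triamterene.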

[17] = qHTS assay to test for compound auto fluorescence at 535 nm (green) in HepG2 cell free culture (AID 720686)
[18] = target: Glucocorticoid receptor (Homo sapiens) (UniProt P04150); assay: qHTS assay to identify small molecule agonists of the glucocorticoid receptor (GR) signaling pathway (AID 720691; active = well fitted activation curve with a large enough effect in the signal ratio in the repeat runs, not every such curve was filed as active; the % refers to the signal ratio); details: GR-bla HeLa, beta-lactamase reporter ratio, 18 h; activation: at 62.4 µM (top of the series)
Method in brief: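 Beta-lactamase reporter activity, read as fluorescence intensity, was measured in GR-bla HeLa cells exposed to compounds for 18 h at 37 C and then loaded with LiveBLAzer B/G FRET substrate for 2 h at room temperature.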

[19] = target: Glucocorticoid receptor (Homo sapiens) (UniProt P04150); assay: qHTS assay to identify small molecule antagonists of the glucocorticoid receptor (GR) signaling pathway (AID 720692; active = well fitted inhibition curve with a large enough effect in the signal ratio in the repeat runs, not every such curve was filed as active; the % refers to the signal ratio)
Method in brief: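 Fluorescence from cleaved LiveBLAzer B/G FRET substrate reports GRE-driven beta-lactamase in HeLa cells; compounds are tested against 5 nM dexamethasone (final) over 18 h at 37 C, substrate incubation 2 h at room temperature.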

[20] = qHTS assay to test for compound auto fluorescence at 460 nm (blue) in HepG2 cells (AID 720687)
Method in brief: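 HepG2 cells in MEM with 10% FBS, attached overnight at 37 C, were exposed to compound or DMSO for 1 hr at 37 C, 5% CO2. Blue fluorescence was read at 405/460 nm, with triamterene as reference fluorophore.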

Measured: Potency

Sequence of Glucocorticoid receptor (Homo sapiens) (P04150 whole entry, looked up): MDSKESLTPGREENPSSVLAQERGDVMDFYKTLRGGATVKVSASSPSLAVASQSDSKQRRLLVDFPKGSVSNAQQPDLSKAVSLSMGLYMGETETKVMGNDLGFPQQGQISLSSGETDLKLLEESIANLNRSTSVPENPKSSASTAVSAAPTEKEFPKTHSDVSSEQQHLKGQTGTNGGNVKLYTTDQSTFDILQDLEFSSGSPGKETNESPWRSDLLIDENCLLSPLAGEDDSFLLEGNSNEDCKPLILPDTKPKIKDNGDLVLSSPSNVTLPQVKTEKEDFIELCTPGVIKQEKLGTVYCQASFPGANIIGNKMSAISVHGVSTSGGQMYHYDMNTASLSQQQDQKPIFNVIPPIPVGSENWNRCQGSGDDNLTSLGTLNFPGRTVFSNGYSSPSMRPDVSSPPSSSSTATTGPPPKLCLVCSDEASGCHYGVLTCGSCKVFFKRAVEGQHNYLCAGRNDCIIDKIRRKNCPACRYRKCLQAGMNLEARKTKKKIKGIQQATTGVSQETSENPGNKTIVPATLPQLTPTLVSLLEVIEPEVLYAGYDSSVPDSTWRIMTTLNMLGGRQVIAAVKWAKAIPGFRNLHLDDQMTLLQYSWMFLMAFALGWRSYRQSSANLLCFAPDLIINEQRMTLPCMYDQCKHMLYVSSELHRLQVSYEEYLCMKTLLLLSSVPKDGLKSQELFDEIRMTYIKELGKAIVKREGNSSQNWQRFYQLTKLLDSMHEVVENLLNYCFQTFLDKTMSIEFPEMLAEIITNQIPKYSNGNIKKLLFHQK

O=P(O)(O)OC(Cn1cncn1)(Cn1cncn1)c1ccc(F)cc1F
not listed: [20]
inactive: all other assays above

CCN(CC)c1ccc(N=Nc2ccc(S(=O)(=O)N(C)C)cc2)c(S(=O)(=O)NCC[n+]2ccccc2)c1
not listed: [15]
inactive: all other assays above

CS(=O)(=O)NC(=O)CCC/C=C\C[C@H]1C(=O)C[C@@H](O)[C@@H]1/C=C/[C@H](O)COc1ccccc1
not listed: [16] | [19]
inactive: all other assays above

O=C1c2ccccc2C(=O)C1c1ccc(Cl)cc1
not listed: [6] | [18] | [19]
inactive: all other assays above

C#CCC(Cc1cnc2nc(N)nc(N)c2n1)c1ccc(C(=O)N[C@@H](CCC(=O)O)C(=O)O)cc1 (stereo partly specified)
active: [1] 266 nM | [3] 266 nM | [4] 211 nM
not listed: [9] | [12] | [16] | [20]
inactive: all other assays above

CCCC(=O)N1CCCN(c2nc(N)c3cc(OC)c(OC)cc3n2)CC1
not listed: [6] | [18] | [19]
inactive: all other assays above

CCCCCCCCCCCCCCCCCCCCCC(=O)Nc1ccn([C@@H]2O[C@H](CO)[C@@H](O)[C@@H]2O)c(=O)n1
active: [1] 11900 nM
not listed: [9] | [15] | [19]
inactive: all other assays above

O=S(=O)(O)CCCS(=O)(=O)O
not listed: [6] | [18] | [19]
inactive: all other assays above

Cc1cc(-n2c(=O)[nH]c(=O)n(C)c2=O)ccc1Oc1ccc(S(=O)(=O)C(F)(F)F)cc1
not listed: [9] | [19]
inactive: all other assays above

COC(=O)[C@H]1[C@H]2C[C@@H]3c4[nH]c5cc(OC)ccc5c4CCN3C[C@H]2C[C@H](OC)[C@@H]1OC
not listed: [9] | [12] | [16] | [20]
inactive: all other assays above

CCN(CC)CCOC(=O)c1ccc(N)cc1Cl
not listed: [7] | [15]
inactive: all other assays above

C/C=C1\NC(=O)[C@H]2CSSCC/C=C/[C@H](CC(=O)N[C@H](C(C)C)C(=O)N2)OC(=O)C(C(C)C)NC1=O (stereo partly specified)
active: [1] 7500 nM | [2] 9.4 nM | [3] 1500 nM | [4] 7500 nM
not listed: [6] | [18] | [19]
inactive: all other assays above

OCC(O)COc1ccc(Cl)cc1 (stereo unspecified)
not listed: [9]
inactive: all other assays above

CC1(C)S[C@@H]2[C@H](NC(=O)Cc3ccccc3)C(=O)N2[C@H]1C(=O)O
not listed: [9]
inactive: all other assays above

CC[C@H](C)[C@H](NC(=O)[C@H](Cc1ccccc1)NC(=O)[C@H](C)NC(=O)[C@H](CC(=O)O)NC(=O)[C@H](CCCCN)NC(=O)[C@H](CO)NC(=O)[C@@H]1CCCN1C(=O)[C@@H]1CCC(=O)N1)C(=O)NCC(=O)N[C@@H](CC(C)C)C(=O)N[C@@H](CCSC)C(N)=O ([pGlu]PSKDAFIGLM-NH2)
not listed: [6] | [18] | [19]
inactive: all other assays above

CC[N+](C)(C)Cc1ccccc1Br
not listed: [7] | [20]
inactive: all other assays above

CCc1ccc(S(=O)(=O)O)cc1
not listed: [6] | [18] | [19]
inactive: all other assays above

COC(=O)CCC(=O)CN
not listed: [9]
inactive: all other assays above

COCC1=C(C(=O)OC(C)OC(=O)OC(C)C)N2C(=O)[C@@H](NC(=O)/C(=N\OC)c3csc(N)n3)[C@H]2SC1 (stereo partly specified)
not listed: [7] | [18] | [19]
inactive: all other assays above

CN(C)C=Nc1c(I)cc(I)c(CCC(=O)O)c1I
not listed: [6] | [18] | [19]
inactive: all other assays above

CC(C)(C)CC(C)(C)c1cc(Cc2cc(C(C)(C)CC(C)(C)C)cc(-n3nc4ccccc4n3)c2O)c(O)c(-n2nc3ccccc3n2)c1
not listed: [6] | [18] | [19]
inactive: all other assays above

O=C(O)CCC/C=C\C[C@@H]1[C@@H](/C=C/[C@@H](O)COc2cccc(Cl)c2)[C@H](O)C[C@@H]1O
not listed: [6] | [18] | [19]
inactive: all other assays above

C[N+](C)(CCCCCC[N+](C)(C)C1c2ccccc2-c2ccccc21)C1c2ccccc2-c2ccccc21
not listed: [9] | [14]
inactive: all other assays above

CC(C(=O)O)c1ccc(C2CCCCC2)c2ccccc12 (stereo unspecified)
not listed: [6] | [18] | [19]
inactive: all other assays above

O=C(NNCS(=O)(=O)O)c1ccncc1
not listed: [6] | [19]
inactive: all other assays above

C=CCOc1ccc(CC(=O)O)cc1Cl
not listed: [6] | [18] | [19]
inactive: all other assays above
